These results are taken from ChEMBL document CHEMBL3988442, “University of Dundee, Small-Polar-MMV Screening Library” (2021).

About 13,000 (27%) of roughly 48,000 compounds showed an effect of 50% or more. This is one part of the list.

The test relates to Wolbachia pipientis. In words: Anti-Wolbachia Cell-Based Screen. Also on record: scale not given: in the data most compounds retested in dose-response had high values. The format is functional. The note with it: 5 µM.
With `COCC(c1cccc(C(F)(F)F)c1)N(C)C(=O)c1cc(C)n[nH]1` (stereo not drawn), the “Percent Effect” value is -9.299%.
As for `O=C(NCCc1cccs1)[C@]12COC[C@H]1CN(Cc1ccccn1)C2.O=C(O)C(F)(F)F.O=C(O)C(F)(F)F`, the “Percent Effect” value is -75.28%.
With `CCCc1nc(C(=O)NCCN2CCC(c3ccccc3C)C2)cs1` (stereo not drawn), the “Percent Effect” value is given as -11.15%.
With `Cc1noc(C)c1NC(=O)N1CCC(NC(=O)OC(C)(C)C)CC1` the figure was -9.132%; with `Cc1n[nH]c(C2CN(CCc3cccs3)CCO2)n1` (stereo not drawn), 117.1%; with `Cc1nc(C)c(C(=O)N2CCCC2(C)C(=O)NC2CCCC2)s1` (stereo not drawn), 95.95%.
As to `CN(CC1=CCCN(CCc2ccccn2)C1)C(=O)c1ccco1`, the “Percent Effect” value came out at 0.7414%.
The same measure for `COc1nn(C)cc1C(=O)N1CCC(c2nnc(C(C)C)o2)CC1`: 80.59%; for `C[C@@H]1CN(C2(C(=O)N3CCSCC3)Cc3ccccc3C2)C[C@H](C)O1`: 1.613%.
On to `COCCNC(=O)[C@@H]1CC[C@@H]2[C@@H](CCN2Cc2cnn(C)c2)O1`, for which the “Percent Effect” value is on record as -9.722%.
For the molecule `CS(=O)(=O)N1CCCC(c2nc(-c3ccccc3)c[nH]2)C1` (stereo not drawn), the “Percent Effect” value is recorded as -2.942%.
With `Cc1ncncc1C(=O)N1CCCC(c2[nH]ncc2S(C)(=O)=O)C1` (stereo not drawn) the figure was 130.2%; with `CN1CCc2[nH]nc(C(=O)N3CCCC4(CN(C)C(=O)O4)C3)c2C1` (stereo not drawn), 0.3528%; with `COc1ccc(C)cc1C(C)NC(=O)Cn1ccc(=O)n(C)c1=O` (stereo not drawn), 121.4%.
With `O=C(Cn1c(=O)n(Cc2ccco2)c2ncccc21)NC1CC1`, the “Percent Effect” value worked out at 115.8%.
Turning to `Cc1noc(-c2cccnc2N(C)Cc2ccc([S+](C)[O-])cc2)n1` (stereo not drawn), the “Percent Effect” value was 9.143%.
On to `Cc1cccnc1CNC[C@H]1Cn2cc(-c3ccccc3)nc2CO1`, for which the “Percent Effect” value is 6.747%.
The same measure for `O=C(CCc1ncc(-c2ccc(F)cc2)o1)NCCN1CCOCC1`: 3.155%; for `CCC[C@@H](NC(N)=O)C(=O)N1CCc2c(Cl)cccc2C1`: 5.459%; for `c1ccc(C2CCCCN2Cc2nc(-c3cnccn3)no2)nc1` (stereo not drawn): 12.62%.
As to `O=C(NCCC1=CCCCC1)c1n[nH]c2c1CCCC2`, the “Percent Effect” value worked out at 109.4%.
`CNS(=O)(=O)c1ccccc1N1CCN(C(C)C(=O)OC)CC1` (stereo not drawn): the “Percent Effect” value came out at -10.15%.
As for `CNS(=O)(=O)c1ccc(CN2CCCN(c3ccccc3)CC2)cc1`, the “Percent Effect” value came to 23.15%.
Regarding `COCCn1ccnc1CN1CCc2[nH]cnc2C1c1cccc(O)c1` (stereo not drawn), the “Percent Effect” value turned out to be 85.01%.
With `CC(C)N(C)C(=O)c1ccc(Cl)c(NC(=O)C2CCC2)c1` the figure was 2.877%; with `O=C1NC(c2ccccc2)=N[C@@]12CC[C@@H]1CN(Cc3ccoc3)C[C@@H]12`, -8.675%; with `O=C(N[C@@H]1CN(c2ncccn2)C[C@@H]2CCCO[C@@H]21)c1ccnnc1.O=C(O)C(F)(F)F`, -7.292%.
For the molecule `CCCc1nnc(NCCc2noc(C3CCCC3)n2)o1`, the “Percent Effect” value came out at 110.1%.
For the molecule `CSc1ncc(CN2CC(Oc3c(C)cccc3C)C2)cn1`, the “Percent Effect” value is -6.082%.
For the molecule `OC(CNc1ncnc2c1CCNCC2)C(F)(F)F` (stereo not drawn), the “Percent Effect” value is -1.789%.
The same measure for `C[C@@H]1CN(C(=O)c2ccncc2)CC[C@@]1(O)C1CCOCC1`: -11.61%; for `Cc1nc(N)sc1C(=O)N1CCCC(c2nccn2CCCN(C)C)C1` (stereo not drawn): 8.356%.
With `NC(=O)C1(CNCc2csc(-c3cccs3)n2)CCOCC1`, the “Percent Effect” value came to -0.8866%.
As for `Cc1cc2[nH]cc(C(=O)N3CCCCC3c3ccc(F)cc3)c(=O)n2n1` (stereo not drawn), the “Percent Effect” value was -0.32%.
Take `COc1cc(N2CCCC(c3nccn3Cc3cccnc3)C2)ncn1` (stereo not drawn): the “Percent Effect” value stood at -16.56%.
Take `CC(C)c1ncc2c(n1)CN(Cc1nc(-c3ccoc3)no1)CC2`: the “Percent Effect” value is reported as -5.396%.
Consider `COc1cc(NC(=O)NCc2cc(C)oc2C)cc(OC)c1`, for which the “Percent Effect” value was -2.456%.
On to `CC(=O)c1ccc(S(=O)(=O)NCC2CCN(c3cnccn3)CC2)cc1`, for which the “Percent Effect” value was 109.4%.
Regarding `COc1cccc(C(=O)N2CC[C@@H]3[C@H](CC2)N(C)CCS3(=O)=O)c1.O=C(O)C(F)(F)F`, the “Percent Effect” value was determined as -1.721%.
The same measure for `CN(c1nc(CSc2nnc(Cn3cncn3)o2)cs1)C1CC1`: -4.174%; for `O=C(CCCc1nnc(-c2ccccc2)o1)N1CCN(CCO)CC1`: -6.561%.
The same measure for `Cc1nc(-c2ccccc2)n(CC(=O)N(C(C)C)C(C)C)n1`: 7.414%; for `CC(C(=O)N(C)Cc1ccc(Br)o1)n1cncn1` (stereo not drawn): -10.62%.
With `COCCn1nc(C(=O)N(C)Cc2ccc3ccccc3c2)ccc1=O` the figure was 98.47%.
`Cc1nc(CN2CCN(C(C)c3nc(C4CC4)no3)CC2)no1` (stereo not drawn): the “Percent Effect” value came out at 103.1%.
With `Cc1cc(NC(=O)N2CCN(C)CC2C)n(C)n1` (stereo not drawn) the figure was -19.14%; with `COC(=O)c1cccn1C1CCN(S(=O)(=O)c2ccccc2)CC1`, 89.91%; with `CSCCCN1CC[C@@H](NC(=O)c2cnccn2)[C@H](O)C1`, -11.75%.
As for `CN1CCOCC12CCN(Cc1nccs1)CC2`, the “Percent Effect” value is recorded as 7.326%.
In the case of `OCCn1nccc1C1CCN(CCCOc2ccc(F)cc2)CC1`, the “Percent Effect” value is on record as -1.646%.
As for `CCCc1ccc(C(=O)N2CCc3c(nc(N(C)C)[nH]c3=O)C2)cc1`, the “Percent Effect” value is given as 0.7341%.
For `CC(C)[C@H]1COC(=O)N1Cc1nccn1C(C)C`, the “Percent Effect” value is -0.6769%.
On to `COc1ccc([C@@H]2CN(c3cnccn3)C[C@H]2N(C)C)cc1`, for which the “Percent Effect” value was 6.916%.
For `COc1ccnc(N2CCN(C(=O)c3csc(C)n3)CC2)n1`, the “Percent Effect” value is -2.798%.
The same measure for `CN(Cc1ccc(Cl)s1)C(=O)CN(C)C1CCc2ccccc21` (stereo not drawn): 3.858%.
The same measure for `Cc1nccnc1-n1c(COCC(=O)O)nc2c(C)cccc21`: -2.278%; for `CCc1nc(C2CCCN2C(=O)CCCn2cncn2)no1` (stereo not drawn): 114.2%; for `CNCC(=O)N[C@H]1CN(c2nc(C)c3c(n2)CCCC3)C[C@@H]1C1CC1`: -22.84%.
As to `c1ccc(-c2cnc(CNCC3CCCN3c3cccnn3)o2)cc1` (stereo not drawn), the “Percent Effect” value is -6.959%.
The same measure for `O=C(c1nc(=O)[nH][nH]1)N1CCCC(c2cc(C(F)(F)F)[nH]n2)C1` (stereo not drawn): -1.931%; for `CN1N=C(C(=O)N2CCCN(c3ncccc3C#N)CC2)CCC1=O`: -11.38%.
With `CNC(=O)c1ccc(C(=O)N2CCCC2c2cnn(C)c2)cn1` (stereo not drawn) the figure was 5.729%; with `CCn1c(C)nnc1CN(C)C1CCN(CCc2cccs2)C1` (stereo not drawn), -15.8%; with `COc1cccc(CN(Cc2ncc[nH]2)Cc2ccco2)c1.O=C(O)CC(O)(CC(=O)O)C(=O)O`, 114.4%.
For the molecule `CN(C)C(=O)CO[C@H]1CO[C@@]2(CCN(S(C)(=O)=O)C2)C1`, the “Percent Effect” value is recorded as -10.41%.
As for `Cc1cc(C)c2c(N3CCC(O)(Cn4ccnc4)CC3)ncnc2n1`, the “Percent Effect” value is listed as 6.34%.
As to `c1csc(SCC2CN=C(N3CCOCC3)S2)c1` (stereo not drawn), the “Percent Effect” value was -10.18%.
Regarding `O=C(Cc1cccc(F)c1F)NS(=O)(=O)c1ccc(Cl)cc1F`, the “Percent Effect” value is 16.65%.
For `Cc1cccc(CN2CC[C@@H]3O[C@@H](C(=O)N4CCN(C)CC4)C[C@@H]32)n1`, the “Percent Effect” value came to 123%.
Turning to `CC(C)N1CCC(CC(=O)NC(C(=O)O)c2ccc(F)cc2)CC1` (stereo not drawn), the “Percent Effect” value turned out to be 7.704%.
Turning to `NC(=O)C1CCN(C(=O)c2ccn(-c3ccc(F)cc3)n2)C1` (stereo not drawn), the “Percent Effect” value is reported as -7.383%.
As to `COc1cc(CC(=O)Nc2cccc(C(=O)N(C)C)n2)ccc1C`, the “Percent Effect” value is -9.433%.
In the case of `CCCc1cc(C(=O)N(C)Cc2cnn(-c3cccc(OC)c3)c2)[nH]n1`, the “Percent Effect” value is 1.853%.
With `CNC(=O)N1CC[C@@H]2CN(Cc3cccc(OC)c3)S(=O)(=O)[C@@H]2CC1` the figure was 89.38%; with `CC(C)n1nc(CN2CCCC2=O)c2c1CN(C(=O)c1ccc[nH]1)C2`, 104.5%.
The same measure for `CC(C)COC(C)C(=O)N1CCCCCC1` (stereo not drawn): -3.624%; for `CS(=O)(=O)CC(=O)N1C[C@H]2CCC[C@@]2(COCc2ccncc2)C1.O=C(O)C(F)(F)F`: 108.3%.
With `CCC(CC)CNCC1(S(C)(=O)=O)CCOCC1` the figure was -4.414%; with `CCn1c(C)nnc1SCCNC(=O)c1cnc(N(C)C)nc1C`, -11.93%; with `Cc1nc(C)c(CNCc2nnc3n2CCCC3C(F)(F)F)s1` (stereo not drawn), -2.721%.
As to `CCc1cnc(NCc2ccccc2Cn2cccn2)nc1`, the “Percent Effect” value turned out to be 6.664%.
`CC(C(=O)O)N1CC2(CCC1=O)CCN(CCc1ccccc1)CC2` (stereo not drawn): the “Percent Effect” value is -3.737%.
In the case of `COC(=O)C(NC(=O)c1ccc(C)cc1C)c1cccnc1` (stereo not drawn), the “Percent Effect” value was 2.23%.
Turning to `COCC(=O)N1CCCC(c2nc(N)ncc2-c2cccc(F)c2)C1` (stereo not drawn), the “Percent Effect” value was 111.1%.
Turning to `O=C1CCCc2occ(C(=O)N3CCCC(O)(CO)C3)c21` (stereo not drawn), the “Percent Effect” value is on record as -7.191%.
Consider `CC(Cc1cccnc1)Nc1ncnc2cccc(F)c12` (stereo not drawn), for which the “Percent Effect” value is -13.17%.
Take `O=C1NCC(C(=O)Nc2ncc(Cc3ccc(F)cc3)s2)N1` (stereo not drawn): the “Percent Effect” value came out at 110.5%.
The same measure for `CC(C)CCN(C)C(=O)c1nc(S(C)(=O)=O)n2ccccc12`: 1.111%; for `Cc1ccc(N(C)C2CCN(C(=O)CCc3ccco3)CC2)nn1`: -5.46%; for `Cc1occc1C(=O)N1C[C@H](Oc2ccccn2)[C@H]2OCCC[C@H]21.O=C(O)C(F)(F)F`: -5.077%.
`CC(C)=CCN1CCOC(Cn2cccn2)C1` (stereo not drawn): the “Percent Effect” value is 136%.
On to `Cc1ccc(C(=O)N2CCN(S(C)(=O)=O)CC2)cc1N1CCNC1=O`, for which the “Percent Effect” value is reported as 0.6513%.
The same measure for `CO[C@H]1CC[C@H]2[C@H]1OCCN2C(=O)c1nn(C)c2ccccc12`: 119%; for `Cn1ccnc1CN1CCc2ncnc(N3CCCC3)c2CC1.O=C(O)C(F)(F)F`: 15.66%.
The same measure for `Cc1cc(C)n2cc(CN3CCCC3Cn3nc(C)nc3C)nc2n1` (stereo not drawn): -6.959%.
`Cc1occc1C(=O)N1Cc2nccn2CC(CN2CCCC2)C1.O=C(O)C(F)(F)F` (stereo not drawn): the “Percent Effect” value is given as -14.64%.
Take `CC(=O)Nc1nc2c(s1)C1(CCCC1)Nc1ccccc1S2`: the “Percent Effect” value was 63.28%.
Regarding `c1ccc(NCc2cccc(OCCN3CCOCC3)c2)nc1`, the “Percent Effect” value amounted to 9.722%.
